For 35 targets, log2 fold change results are on record in the supplement of paper PMC10849652.

Of roughly 7,900 targets only a part is listed; those with a hit were picked by preference. About 0.6% of all pairs of compound and target were hits. Values without a mark were called inactive.

Sequence of UniProt Q6ZVM7 (Q6ZVM7 whole entry, looked up): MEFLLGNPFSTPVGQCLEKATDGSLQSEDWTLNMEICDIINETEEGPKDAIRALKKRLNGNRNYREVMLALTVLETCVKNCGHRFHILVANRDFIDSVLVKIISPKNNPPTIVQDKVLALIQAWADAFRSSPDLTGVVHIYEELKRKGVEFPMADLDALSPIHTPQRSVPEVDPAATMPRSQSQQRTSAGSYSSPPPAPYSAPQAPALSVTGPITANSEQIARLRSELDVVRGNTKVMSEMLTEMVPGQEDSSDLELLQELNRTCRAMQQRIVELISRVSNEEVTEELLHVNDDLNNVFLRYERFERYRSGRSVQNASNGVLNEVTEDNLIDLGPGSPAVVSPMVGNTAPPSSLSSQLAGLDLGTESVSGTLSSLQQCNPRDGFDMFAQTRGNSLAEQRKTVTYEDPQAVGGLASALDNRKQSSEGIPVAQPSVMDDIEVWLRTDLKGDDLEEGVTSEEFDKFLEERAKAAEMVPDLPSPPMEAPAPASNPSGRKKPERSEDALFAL
Sequence of UniProt Q8IWA0 (Q8IWA0 whole entry, looked up): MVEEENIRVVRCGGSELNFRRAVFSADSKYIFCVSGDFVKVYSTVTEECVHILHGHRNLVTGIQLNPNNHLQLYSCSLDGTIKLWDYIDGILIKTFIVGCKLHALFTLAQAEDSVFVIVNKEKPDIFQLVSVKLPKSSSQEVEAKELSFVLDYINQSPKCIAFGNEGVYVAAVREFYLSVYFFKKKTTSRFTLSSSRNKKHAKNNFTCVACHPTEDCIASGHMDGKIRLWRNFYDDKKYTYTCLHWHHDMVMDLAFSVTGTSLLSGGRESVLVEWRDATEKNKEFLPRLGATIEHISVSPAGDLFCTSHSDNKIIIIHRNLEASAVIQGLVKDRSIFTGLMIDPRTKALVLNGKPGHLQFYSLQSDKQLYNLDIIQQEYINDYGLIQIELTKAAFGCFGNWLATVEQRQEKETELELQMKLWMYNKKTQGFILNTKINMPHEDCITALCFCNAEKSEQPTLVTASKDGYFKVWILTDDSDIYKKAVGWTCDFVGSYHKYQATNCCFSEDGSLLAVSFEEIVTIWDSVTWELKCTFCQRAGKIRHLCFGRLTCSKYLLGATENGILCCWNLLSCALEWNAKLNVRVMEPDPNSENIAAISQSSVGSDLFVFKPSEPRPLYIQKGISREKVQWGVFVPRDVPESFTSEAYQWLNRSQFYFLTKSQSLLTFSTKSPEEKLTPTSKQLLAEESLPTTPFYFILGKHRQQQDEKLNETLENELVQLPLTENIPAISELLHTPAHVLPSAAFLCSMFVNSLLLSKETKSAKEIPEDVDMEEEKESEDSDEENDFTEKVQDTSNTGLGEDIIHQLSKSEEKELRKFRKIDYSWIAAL
Sequence of UniProt Q9NUM4 (Q9NUM4 whole entry, looked up): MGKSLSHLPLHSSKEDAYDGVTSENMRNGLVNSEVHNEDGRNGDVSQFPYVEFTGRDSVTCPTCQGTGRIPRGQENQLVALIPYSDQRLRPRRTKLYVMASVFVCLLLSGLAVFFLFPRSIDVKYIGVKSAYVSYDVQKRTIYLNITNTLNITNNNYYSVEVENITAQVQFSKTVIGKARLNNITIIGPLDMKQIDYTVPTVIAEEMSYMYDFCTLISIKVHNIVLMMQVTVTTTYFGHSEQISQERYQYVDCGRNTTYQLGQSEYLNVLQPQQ
Sequence of UniProt O75691 (O75691 whole entry, looked up): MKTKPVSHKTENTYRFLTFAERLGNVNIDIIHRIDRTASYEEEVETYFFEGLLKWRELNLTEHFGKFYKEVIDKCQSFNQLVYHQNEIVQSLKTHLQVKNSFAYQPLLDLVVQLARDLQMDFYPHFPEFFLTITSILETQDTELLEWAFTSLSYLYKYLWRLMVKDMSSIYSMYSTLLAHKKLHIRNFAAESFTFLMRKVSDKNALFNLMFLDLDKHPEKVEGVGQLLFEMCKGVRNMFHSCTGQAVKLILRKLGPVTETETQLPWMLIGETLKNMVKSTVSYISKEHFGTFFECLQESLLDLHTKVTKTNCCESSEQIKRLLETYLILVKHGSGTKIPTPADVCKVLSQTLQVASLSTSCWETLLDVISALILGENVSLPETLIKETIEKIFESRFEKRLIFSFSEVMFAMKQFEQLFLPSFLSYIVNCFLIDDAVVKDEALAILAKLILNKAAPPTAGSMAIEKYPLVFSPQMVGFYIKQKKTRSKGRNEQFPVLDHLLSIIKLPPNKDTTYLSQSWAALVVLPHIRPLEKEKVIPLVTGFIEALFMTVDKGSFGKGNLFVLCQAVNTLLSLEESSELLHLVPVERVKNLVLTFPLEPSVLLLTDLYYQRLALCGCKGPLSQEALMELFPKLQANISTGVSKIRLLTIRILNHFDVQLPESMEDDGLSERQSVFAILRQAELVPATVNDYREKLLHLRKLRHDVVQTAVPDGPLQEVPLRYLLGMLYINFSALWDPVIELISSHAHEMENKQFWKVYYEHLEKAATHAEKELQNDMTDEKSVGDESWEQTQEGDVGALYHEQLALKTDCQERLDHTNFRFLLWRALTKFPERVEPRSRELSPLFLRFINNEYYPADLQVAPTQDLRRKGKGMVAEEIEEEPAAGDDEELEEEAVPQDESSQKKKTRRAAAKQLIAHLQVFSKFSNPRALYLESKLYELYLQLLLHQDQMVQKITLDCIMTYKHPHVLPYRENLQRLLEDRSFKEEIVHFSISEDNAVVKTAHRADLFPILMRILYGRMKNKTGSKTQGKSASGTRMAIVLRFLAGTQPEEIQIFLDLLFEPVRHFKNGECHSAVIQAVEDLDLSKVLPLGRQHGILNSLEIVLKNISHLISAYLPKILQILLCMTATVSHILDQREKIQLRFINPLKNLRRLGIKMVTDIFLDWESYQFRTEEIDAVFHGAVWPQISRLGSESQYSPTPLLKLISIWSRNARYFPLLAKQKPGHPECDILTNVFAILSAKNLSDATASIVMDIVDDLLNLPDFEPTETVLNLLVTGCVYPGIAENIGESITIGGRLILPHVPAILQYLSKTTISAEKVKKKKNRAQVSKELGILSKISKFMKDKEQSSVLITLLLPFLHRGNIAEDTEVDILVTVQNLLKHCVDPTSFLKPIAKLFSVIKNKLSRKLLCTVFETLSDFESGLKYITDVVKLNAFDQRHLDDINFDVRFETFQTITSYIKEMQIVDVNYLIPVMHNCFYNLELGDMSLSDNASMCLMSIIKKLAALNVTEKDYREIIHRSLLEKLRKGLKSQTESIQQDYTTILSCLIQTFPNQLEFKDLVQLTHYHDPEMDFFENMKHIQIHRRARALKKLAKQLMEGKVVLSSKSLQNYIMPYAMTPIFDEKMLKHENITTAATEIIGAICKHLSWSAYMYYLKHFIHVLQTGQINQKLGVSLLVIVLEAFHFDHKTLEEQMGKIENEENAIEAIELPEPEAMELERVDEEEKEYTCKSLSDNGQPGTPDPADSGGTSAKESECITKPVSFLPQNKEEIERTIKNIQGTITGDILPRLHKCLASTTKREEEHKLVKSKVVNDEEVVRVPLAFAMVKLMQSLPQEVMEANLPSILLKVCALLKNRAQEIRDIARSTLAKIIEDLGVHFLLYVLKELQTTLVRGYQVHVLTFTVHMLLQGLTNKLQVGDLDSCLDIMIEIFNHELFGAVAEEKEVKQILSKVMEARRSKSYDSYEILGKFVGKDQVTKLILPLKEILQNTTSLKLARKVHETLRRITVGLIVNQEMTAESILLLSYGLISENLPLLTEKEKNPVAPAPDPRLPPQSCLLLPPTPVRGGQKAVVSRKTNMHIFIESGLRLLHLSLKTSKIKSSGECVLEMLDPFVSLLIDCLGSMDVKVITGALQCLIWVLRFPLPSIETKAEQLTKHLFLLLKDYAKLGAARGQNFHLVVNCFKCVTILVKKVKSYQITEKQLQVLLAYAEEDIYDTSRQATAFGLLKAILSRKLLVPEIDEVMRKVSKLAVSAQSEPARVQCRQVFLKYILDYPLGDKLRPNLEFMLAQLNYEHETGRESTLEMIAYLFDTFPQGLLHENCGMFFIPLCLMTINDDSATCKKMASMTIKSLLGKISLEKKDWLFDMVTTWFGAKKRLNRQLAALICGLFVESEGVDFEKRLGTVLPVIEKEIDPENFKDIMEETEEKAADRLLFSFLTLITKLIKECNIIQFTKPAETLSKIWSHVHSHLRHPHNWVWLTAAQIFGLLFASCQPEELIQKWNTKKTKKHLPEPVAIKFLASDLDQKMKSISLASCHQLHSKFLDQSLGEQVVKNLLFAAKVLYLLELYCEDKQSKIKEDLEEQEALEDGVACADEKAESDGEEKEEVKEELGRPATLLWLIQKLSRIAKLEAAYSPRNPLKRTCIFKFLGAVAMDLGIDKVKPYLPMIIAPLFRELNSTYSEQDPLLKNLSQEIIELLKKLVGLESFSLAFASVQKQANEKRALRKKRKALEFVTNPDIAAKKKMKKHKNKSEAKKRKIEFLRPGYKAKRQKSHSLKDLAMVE
Sequence of UniProt P98170 (P98170 whole entry, looked up): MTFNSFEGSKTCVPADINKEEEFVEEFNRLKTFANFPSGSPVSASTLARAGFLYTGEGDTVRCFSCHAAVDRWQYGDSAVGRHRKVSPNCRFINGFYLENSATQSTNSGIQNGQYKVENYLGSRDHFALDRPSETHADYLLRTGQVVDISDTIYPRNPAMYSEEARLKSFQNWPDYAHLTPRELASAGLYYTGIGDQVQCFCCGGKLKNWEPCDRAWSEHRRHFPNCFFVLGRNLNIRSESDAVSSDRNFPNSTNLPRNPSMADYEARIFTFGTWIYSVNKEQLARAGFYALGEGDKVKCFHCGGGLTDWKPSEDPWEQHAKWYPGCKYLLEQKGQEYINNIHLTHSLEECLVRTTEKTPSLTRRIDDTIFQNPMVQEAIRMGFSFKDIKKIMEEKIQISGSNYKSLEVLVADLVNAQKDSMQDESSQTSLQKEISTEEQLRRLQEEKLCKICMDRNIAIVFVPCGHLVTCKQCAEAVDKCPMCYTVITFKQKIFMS
Sequence of UniProt P51668 (P51668 whole entry, looked up): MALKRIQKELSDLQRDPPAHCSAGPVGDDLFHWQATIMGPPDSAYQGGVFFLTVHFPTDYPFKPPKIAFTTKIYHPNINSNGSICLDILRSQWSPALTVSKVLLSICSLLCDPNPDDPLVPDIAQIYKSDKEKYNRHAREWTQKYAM

Compound in the first experiment: CC[C@@H]1C(=O)N(C)c2cnc(Nc3ccc(C(=O)N[C@H]4CC[C@H](N5CCN(CC6CC6)CC5)CC4)cc3OC)nc2N1C(C)C [volasertib]
Put plainly: log2 fold change, soluble protein after heating vs DMSO (PISA); higher = thermal stabilisation; K562 cells, 10 uM, 30 min; active = over 0.2 and 3.5 SD of the protein, either way, in both replicates (recomputed). The method in brief:
(§1)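 Thermal stability values are relative to control samples and come from duplicates. They are expressed as log2 fold changes. For measurement, K562 cells (2×10^6 cells/mL) received 10 μM compound for 30 min, and aliquots were heated for 3 min over 48°C-58°C, pooled, and extracted at 4°C in PBS with 0.5% NP-40. Soluble protein, the supernatant after 21,000xg for 90 min, was quantified by TMTpro 16plex LC-MS/MS with equalised channel sums.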
As to TVP23C (UniProt Q96ET8), the log2 fold change is 0.068.

On to UBAP2L (UniProt F8W726), for which the log2 fold change was -0.002.

Turning to TMEM104 (UniProt Q8NE00), the log2 fold change is 0.043.

On to TMEM268 isoform 3 (UniProt Q5VZI3), for which the log2 fold change was -0.005.

As to TMEM164 (UniProt Q5U3C3), the log2 fold change is -0.145.

On to UTP20 (UniProt O75691), for which the log2 fold change is 0.093.

For UBE2J2 isoform 3 (UniProt Q8N2K1), the log2 fold change was -0.157.

VDAC1 (UniProt C9JI87): the log2 fold change is 0.08.

Turning to TMEM8A (UniProt Q9HCN3), the log2 fold change is 0.008.

For the target XIAP (UniProt P98170), the log2 fold change was -0.457 (active).

As for UFM1 isoform 2 (UniProt P61960), the log2 fold change was 0.012.

On to VWA3B isoform 6 (UniProt Q502W6), for which the log2 fold change is -0.631 (active).

Consider WDR46, A0A0G2JJL1, for which the log2 fold change is 0.37.

On to TXNRD1 isoform 7 (UniProt Q16881), for which the log2 fold change is -0.106.

In the case of WDR75 (UniProt Q8IWA0), the log2 fold change was -0.153.

For TUBA4A (UniProt C9JJQ8), the log2 fold change is 0.099.

In the case of UBE2D1 (UniProt P51668), the log2 fold change was -0.333 (active).

For the target TMEM219 (UniProt Q86XT9), the log2 fold change is -0.111.

Regarding TMEM106B (UniProt Q9NUM4), the log2 fold change is -0.032.

Compound in the next experiment: CC[C@H](C)N1C=C(C2=C(C=C(C=C21)C3=CN=C(C=C3)N4CCNCC4)C(=O)NCC5=C(C=C(NC5=O)C)C)C
The description is as above. The method in brief: as §1
For UBAP2L (UniProt F8W726), the log2 fold change was -0.094.

Take TMEM104 (UniProt Q8NE00): the log2 fold change is -0.033.

Regarding TMEM268 isoform 3 (UniProt Q5VZI3), the log2 fold change was 0.112.

Take TMEM164 (UniProt Q5U3C3): the log2 fold change is -0.01.

As for USP48 (UniProt Q86UV5), the log2 fold change is 0.059.

For the target VDAC1 (UniProt C9JI87), the log2 fold change was -0.334.

Take TMEM8A (UniProt Q9HCN3): the log2 fold change was -0.108.

With XIAP (UniProt P98170), the log2 fold change is 0.094.

As to UFM1 isoform 2 (UniProt P61960), the log2 fold change is 0.069.

Consider TRIM23 (UniProt P36406), for which the log2 fold change is 0.049.

For VWA3B isoform 6 (UniProt Q502W6), the log2 fold change was -0.203.

For the target WDR46, A0A0G2JJL1, the log2 fold change was -0.068.

As for WDR75 (UniProt Q8IWA0), the log2 fold change was -0.041.

With WARS1 (UniProt G3V277), the log2 fold change is -0.041.

Regarding TOM1L2 (UniProt Q6ZVM7), the log2 fold change was -0.025.

As to U2AF1L5 (UniProt P0DN76), the log2 fold change is 0.045.

As to TMEM184C (UniProt Q9NVA4), the log2 fold change was 0.033.

On to UBE2D1 (UniProt P51668), for which the log2 fold change was -0.024.

Take TMEM219 (UniProt Q86XT9): the log2 fold change was 0.033.

In the case of TMEM106B (UniProt Q9NUM4), the log2 fold change is -0.05.

Compound in a further experiment: CC[C@H](C)[C@@H](C(=O)N[C@@H]([C@@H](C)O)C(=O)N[C@@H](CC(C)C)C(=O)[C@]1(CO1)C)NC(=O)[C@H]([C@@H](C)CC)N(C)C(=O)C [epoxomicin]
Described as above. The method in brief:
as §1
As for WARS1 (UniProt G3V227), the log2 fold change is -0.28.

For the target WDR4 isoform 3 (UniProt P57081), the log2 fold change is 0.017.

As for TMEM104 (UniProt Q8NE00), the log2 fold change was -0.19.

TMEM268 isoform 3 (UniProt Q5VZI3): the log2 fold change was 0.536 (active).

As to TMEM164 (UniProt Q5U3C3), the log2 fold change is 0.082.

Take XRCC1 (UniProt P18887): the log2 fold change is -0.1.

Turning to UTP20 (UniProt O75691), the log2 fold change is -0.355.

UBE2J2 isoform 3 (UniProt Q8N2K1): the log2 fold change is 0.254.

On to VDAC1 (UniProt C9JI87), for which the log2 fold change is -0.007.

Turning to TRIM5 (UniProt Q9C035), the log2 fold change is 0.

As to XIAP (UniProt P98170), the log2 fold change is 0.

In the case of UFM1 isoform 2 (UniProt P61960), the log2 fold change is 0.029.

Consider VWA3B isoform 6 (UniProt Q502W6), for which the log2 fold change is -0.262.

On to WDR46, A0A0G2JJL1, for which the log2 fold change was -0.451.

As for TXNRD1 isoform 7 (UniProt Q16881), the log2 fold change was 0.155.

Turning to WDR75 (UniProt Q8IWA0), the log2 fold change is -0.156.

TRIQK (UniProt Q629K1): the log2 fold change is -0.02.

As for WARS1 (UniProt G3V339), the log2 fold change is -0.238.

On to XAB2 (UniProt Q9HCS7), for which the log2 fold change was 0.019.

Turning to TOM1L2 (UniProt Q6ZVM7), the log2 fold change was -0.035.

On to TOM1 (UniProt O60784), for which the log2 fold change was 0.094.

Regarding TMEM184C (UniProt Q9NVA4), the log2 fold change is 0.087.

On to WARS1 (UniProt G3V5U1), for which the log2 fold change is -0.237.

TMEM219 (UniProt Q86XT9): the log2 fold change was 0.035.

Take TMEM106B (UniProt Q9NUM4): the log2 fold change was -0.11.

Compound in another experiment: CCn1c(C(=O)N(C2CC2)C2CC2)cc2c3c(ncn3C)c(Nc3cc(C)n(C)n3)nc21
The experiment is described as above. The method in brief:
as §1
Regarding TVP23C (UniProt Q96ET8), the log2 fold change was 0.039.

Consider UBAP2L (UniProt F8W726), for which the log2 fold change is 0.008.

In the case of TMEM104 (UniProt Q8NE00), the log2 fold change was -0.027.

For the target TMEM268 isoform 3 (UniProt Q5VZI3), the log2 fold change was 0.093.

In the case of TMEM164 (UniProt Q5U3C3), the log2 fold change is 0.045.

For the target USP48 (UniProt Q86UV5), the log2 fold change was -0.045.

For the target XRCC1 (UniProt P18887), the log2 fold change was -0.09.

For UTP20 (UniProt O75691), the log2 fold change is 0.105.

Turning to UBE2J2 isoform 3 (UniProt Q8N2K1), the log2 fold change was 0.047.

As to VDAC1 (UniProt C9JI87), the log2 fold change is 0.

Take TMEM8A (UniProt Q9HCN3): the log2 fold change was 0.068.

Take TRIM5 (UniProt Q9C035): the log2 fold change is 0.017.

Take XIAP (UniProt P98170): the log2 fold change is -0.029.

Regarding UFM1 isoform 2 (UniProt P61960), the log2 fold change was 0.034.

Turning to TRIM23 (UniProt P36406), the log2 fold change is -0.059.

Regarding VWA3B isoform 6 (UniProt Q502W6), the log2 fold change is -0.037.

WDR46, A0A0G2JJL1: the log2 fold change was -0.108.

Take TXNRD1 isoform 7 (UniProt Q16881): the log2 fold change is -0.001.

TRPT1 isoform 4 (UniProt Q86TN4): the log2 fold change is 0.071.

As for WARS1 (UniProt G3V277), the log2 fold change is -0.084.

With TOM1L2 (UniProt Q6ZVM7), the log2 fold change was 0.09.

As for U2AF1L5 (UniProt P0DN76), the log2 fold change is -0.303.

As for TOM1 (UniProt O60784), the log2 fold change was 0.035.

With UBE2D1 (UniProt P51668), the log2 fold change was 0.037.

On to TMEM219 (UniProt Q86XT9), for which the log2 fold change is 0.002.

On to TMEM106B (UniProt Q9NUM4), for which the log2 fold change is -0.026.
